VACV mCherry inh: inhibitors of vaccinia virus infection (mCherry reporter signal); Vaccinia virus mCherry reporter infection, fluorescence; Potency, µM (doses to about 36.5 µM), inactives show at the top dose activity change, negative = inhibition, actives largely listed as inhibitors; 310,000 tested, 0.63% active; AID 720579; calls by dose curve; tested in A549 cells; also: nearly all actives have a fitted effect of over 35% in size
Sm TGR block: inhibitors of Schistosoma mansoni thioredoxin glutathione reductase | Q962Y6 | purified TGR, DTNB reduction, TNB absorbance 405 nm | Potency, µM (series often up to 114 µM), for inactives: at the highest dose activity change, negative = inhibition, actives largely listed as inhibitors | 360,000 tested, 3% active | AID 485364; active = well fitted inhibition curve with a large enough effect; inconclusive = small, poorly fitted or top-dose-only effect; inactive = no such curve, though single readings can be large or run the other way; also: nearly all actives have a fitted effect of over 60% in size
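Kinetic colorimetric format: TGR-catalysed, NADPH-driven DTNB reduction monitored via TNB absorbance. Enzyme dispensed at 20 nM; compound exposure 15 min at room temperature before reaction start.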
LASV entry inh: inhibitors of Lassa virus binding or cell entry. Potency, µM (top dose mostly 37.9 µM), inactives show at the highest dose activity change, negative = inhibition, actives largely listed as inhibitors. 300,000 tested, 1.2% active. Lassa virus pseudotype entry inhibition, cell reporter. AID 540256; calls by dose curve; tested in HEK293 cells; also: nearly all actives have a fitted effect of over 50% in size
MARV entry inh: blocks Marburg virus binding to or entry into cells. 300,000 tested, 1.8% active. Marburg virus pseudotyped entry inhibition, cell reporter. Potency, µM (doses to about 37.8 µM), for inactives: at the highest dose activity change, negative = inhibition, actives largely listed as inhibitors; calls by dose curve; tested in HEK293 cells
FMDV inh: foot and mouth disease virus antiviral activity | FMDV antiviral cell-based qHTS | Potency, µM (highest dose often 57.9 µM), for inactives: top-dose activity change, negative = inhibition, usual class: inhibitors | 410,000 tested, 1.2% active; calls by dose curve; tested in HEK293T cells; also: read-out not given here; nearly all actives have a fitted effect of over 45% in size
VACV Venus inh: inhibitors of vaccinia virus (Venus reporter) | Vaccinia virus Venus reporter expression, fluorescence | 330,000 tested, 0.46% active | Potency, µM (series often up to 36.5 µM), without a hit: at the top dose activity change, negative = inhibition, most hits filed as inhibitors | AID 720580; calls by dose curve; tested in A549 cells; also: nearly all actives have a fitted effect of over 30% in size
* = called active by the depositor; i = inactive; ? = inconclusive; · = no result shown; ! = not confirmed by another sample; [ ] = remark or other dose. Rows were chosen to be rich in hits. Some 5.4% of all compounds tested hit in one or more screens of this group. % is scaled to controls: 0 for no effect and ±100 for the full control effect; potency is read from the fitted curve at half-maximal effect.

SMILES | VACV mCherry inh | Sm TGR block | LASV entry inh | MARV entry inh | FMDV inh | VACV Venus inh
CN(CC1CCOCC1)C(=O)CC1C(=O)NCCN1Cc1cccc(Oc2ccccc2)c1 (configuration not stated) | · | 40µM* | · | · | -10% | ·
CC(=O)CC(c1ccccc1[N+](=O)[O-])c1c(O)c2ccccc2oc1=O (configuration not stated) | -3% | 10% | -15%[46.1 µM] | 1%[46.1 µM] | 20% | -20%
O=C(Oc1cc(=O)oc2ccccc12)c1ccccc1 | -25% | 7% | · | · | -18% | -18%
COc1ccc(NC(=S)Nc2cccc3cnccc23)cc1 | -15% | 56µM* | 11% | 0% | -7% | -7%
COc1cc(Br)cc(/C=N/N(CCO)C2=NS(=O)(=O)c3ccccc32)c1OC | -7% | 0% | -28%[46.1 µM] | 4µM* | ? | -29%
c1ccc(-c2c(-c3ccccc3)n(Cc3ccco3)c3ncnc(NCCCn4ccnc4)c23)cc1 | ? | -23% | ? | ? | ? | 13µM*
Cc1cccc2c1=NC(=O)/C(=C/c1c(O)[nH]c(=O)[nH]c1=O)C=2 | i | 35µM* | 4% | -8% | 0% | -10%
COc1ccc2c(c1)CCc1c(C(=O)NCc3cccnc3)noc1-2 | -21% | 28µM* | 14% | ? | -15% | -13%
N#Cc1cc2c(OCC(O)CN3CCN(C(c4ccccc4)c4ccccc4)CC3)cccc2[nH]1 (configuration not stated) | -10% | · | · | · | -3% | -8%
O=[N+]([O-])c1cccc(C2NCC(c3ccccc3Cl)c3c2[nH]c2ccccc32)c1 (configuration not stated) | -6% | 0% | 14µM* | ? | 0% | -18%
CCn1c(C)cc(C=C2C(=O)c3ccccc3C2=O)c1C | -6% | · | ? | 13µM* | -76% | 2%
COC(=O)C1=C(C)NC(=O)/C1=C\N(C)C | -2% | 25µM* | 13% | 4%[46.1 µM] | 6% | -6%
O=C(C1=C[C@@H]2[C@H]3C(=O)N(c4ccccc4Cl)C(=O)[C@H]3[C@@H](C(=O)c3ccc(Cl)cc3)N2C=C1)c1ccccc1 | · | 25µM* | -3% | 3% | · | ·
CC(=O)c1cccc(NC(=O)CC(c2ccc(C)cc2)N2Cc3ccccc3C2=O)c1 (configuration not stated) | -1% | 2% | -19%[46.1 µM] | · | 26% | 6%
CN(C)c1ccc(C2CNC(c3ccc(Cl)c([N+](=O)[O-])c3)c3[nH]c4ccccc4c32)cc1 (configuration not stated) | · | ? | · | · | -5% | ·
COc1ccc(C2C=C(c3ccccc3)Nc3nc(NC(=O)/C=C/c4ccc(F)cc4)nn32)cc1 (configuration not stated) | 9% | 0% | -16%[46.1 µM] | 9%[46.1 µM] | -17% | -2%
CCN(CC)CCNC(=O)c1cnn(-c2ncc3c(n2)-c2ccc(OC)cc2CC3)c1C | -22% | · | · | · | -18% | -13%
COc1ccc(NC(=O)N2CCc3c(sc4c3CCCC4)C2c2ccc(F)cc2)cc1 (configuration not stated) | -24% | -2% | -25%[46.1 µM] | · | -12% | -17%
CC(=O)N1CCN(c2ccc(NC(=S)NC(=O)c3ccc(C)c([N+](=O)[O-])c3)cc2)CC1 | i | 11µM* | 22% | 23% | -18% | -5%
COc1ccc2c(Sc3ccccc3)c(C(=O)NCCN(C)C)[nH]c2c1 | ? | 40µM* | 5%[46.1 µM] | 17%[46.1 µM] | 16% | -26%
CCOc1ccc(N(CC)C(=O)Cn2cnc3sc(C)c(S(=O)(=O)N4CCN(c5ncccn5)CC4)c3c2=O)cc1 | ? | -2% | 23%[46.1 µM] | -2%[46.1 µM] | -21% | -30%
O=c1c(-c2ccc(O)cc2)coc2cc(O)ccc12 | ? | · | ? | ? | 29% | 0.63µM*!
COc1ccc(C(=O)ON=C2C=C(C)C(=O)C(C)=C2)cc1 | -1% | -1% | · | · | 2% | 12%
COc1cc(/C=N/N2C(=O)CSC2=S)ccc1O | · | 5.6µM* | 14% | 11% | 0% | ·
CCN(C(=O)c1cc2c(=O)oc3ccccc3c2s1)c1ccccc1F | -9% | 8% | 4%[46.1 µM] | · | -8% | -7%
O=C(N/N=C/c1ccc(N2CCOCC2)cc1)c1ccc(O)cc1 | · | 45µM* | · | · | -4% | ·

From PubChem
